Drawing on PubChem BioAssay (EPA / NIEHS), this text covers AC50 and outcome for 17 compounds.

Records with an inconclusive call do not appear. Activity calls are given as the source filed them. Rule for the calls: active = hit-call score of the fitted dose curve at least 0.9, where 1 is the maximum; inconclusive = response in the unintended direction; inactive = score below 0.9.

The target of test [1] is rat Thyrotropin Releasing Hormone Receptor (TRH), Trhr (gene 25570) (UniProt Q01717). Put plainly: NVS_GPCR_rTRH: NovaScreen (NVS) G Protein-Coupled Receptor Assay for rat Thyrotropin Releasing Hormone Receptor (TRH) (AID 2283329).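 Note: hit means lower bound tracer signal versus DMSO baseline.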 On the procedure: NVS_GPCR_rTRH is a biochemical, single-readout assay that uses extracted gene-proteins from Rat forebrain membranes in a tissue-based cell-free assay. Measurements were taken 4 hours after chemical dosing in a 48-well plate.NVS_GPCR_rTRH is one of one assay component(s) measured or calculated from the NVS_GPCR_rTRH assay. It is designed to make measurements of radioligand binding, a form of binding reporter, as detected with scintillation counting signals by Filter-based radiodetection technology.Data from the assay component NVS_GPCR_rTRH was analyzed into 1 assay endpoint. This assay endpoint, NVS_GPCR_rTRH, was analyzed in the positive analysis fitting direction relative to DMSO as the negative control and baseline of activity. Using a type of binding reporter, loss-of-signal activity can be used to understand changes in the binding as they relate to the gene Trhr. Furthermore, this assay endpoint can be referred to as a primary readout, because the performed assay has only produced 1 assay endpoint. To generalize the intended target to other relatable targets, this assay endpoint is annotated to the gpcr intended target family, where the subfamily is rhodopsin-like receptor.
Binding assays used specific radioligands (tritiated, iodinated) with non-radioactive competitive displacement ligands in agonist or antagonist protocols (as indicated) and various reference compounds and inhibitors to titrate specific binding to receptors and transporters. Most enzyme assays (CYPs, kinases, phosphatases, proteases, HDACs) used recombinant protein and specific substrates (fluorescence mostly, some colorimetric and radioactive) and inhibitors, followed by a biochemical separation of substrate and product. All assays for the biochemical HTS were initially run in duplicate at a single concentration (10 uM for CYP450 assays and 25 uM for all others). […] Each assay was run with positive and negative controls, and concurrent controls on every plate. The follow-up (secondary) screen tested active chemical-pairs in concentration series, as well as a few additional assays not tested in the primary screen, some selected negative inactives, and several cases re-run in the concentration series for confirmatory purposes.

The target of test [2] is Sodium channel protein type 1 subunit alpha (Rattus norvegicus) (UniProt P04774). Put plainly: NVS_IC_rNaCh_site2: NovaScreen (NVS) Ion Channel Assay for rat Sodium Channel, Site 2 (NaCh) (AID 2283322).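 Note: hit means loss of radioligand binding signal relative to DMSO so AC50 marks displacement.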 The gist of the method: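 Initial duplicate single-point testing at 25 uM, followed by concentration-response runs for actives. Binding of radioligand to rat forebrain membranes quantified after 1 h via filter-based radiodetection.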

For test [3], the target named is Voltage-gated inwardly rectifying potassium channel KCNH2 (Homo sapiens) (UniProt Q12809). Put plainly: NVS_IC_hKhERGCh: NovaScreen (NVS) Ion Channel Assay for human Potassium Channel ERG (KhERGCh) (AID 2283333). The method in brief:
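Membranes from CHO cells expressing human ERG; displacement of radioligand measured by filtration and scintillation after 0.75 h. Single-concentration duplicate screen at 25 uM, then concentration-response for actives; DMSO baseline.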

Test [4] addresses bovine Gamma-Aminobutyric Acid Type A Receptor BDZ, alpha 5 site (GABARa5), GABRA5 (gene 523515) (UniProt Q08E50). Put plainly: NVS_LGIC_bGABARa5: NovaScreen (NVS) Ligand-Gated Ion Channel Assay for bovine Gamma-Aminobutyric Acid Type A Receptor BDZ, alpha 5 site (GABARa5) (AID 2283323). The method, then: NVS_LGIC_bGABARa5 is a biochemical, single-readout assay that uses extracted gene-proteins from Bovine hippocampal membranes in a tissue-based cell-free assay. Measurements were taken 1 hour after chemical dosing in a 48-well plate.NVS_LGIC_bGABARa5 is one of one assay component(s) measured or calculated from the NVS_LGIC_bGABARa5 assay. It is designed to make measurements of radioligand binding, a form of binding reporter, as detected with scintillation counting signals by Filter-based radiodetection technology.Data from the assay component NVS_LGIC_bGABARa5 was analyzed into 1 assay endpoint. This assay endpoint, NVS_LGIC_bGABARa5, was analyzed in the positive analysis fitting direction relative to DMSO as the negative control and baseline of activity. Using a type of binding reporter, loss-of-signal activity can be used to understand changes in the binding as they relate to the gene GABRA5. Furthermore, this assay endpoint can be referred to as a primary readout, because the performed assay has only produced 1 assay endpoint. To generalize the intended target to other relatable targets, this assay endpoint is annotated to the ion channel intended target family, where the subfamily is ligand-gated ion channel. […]

For test [5], the target named is rat Glutamate, AMPA Site (AMPA), Gria1 (gene 50592) (UniProt P19490). Put plainly: NVS_LGIC_rAMPA: NovaScreen (NVS) Ligand-Gated Ion Channel Assay for rat Glutamate, AMPA Site (AMPA) (AID 2283324). The method in brief: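 Screening at 25 uM in duplicate preceded concentration series reaching 50 uM for qualifying compounds. Radioligand displacement on rat forebrain membranes, 1 h, filter-based scintillation readout; reduced binding relative to DMSO.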

The target of test [6] is rat Gamma-Aminobutyric Acid Type A Receptor, Non-Selective (GABAR-NonSelective), Gabra1 (gene 29705) (UniProt P62813). Put plainly: NVS_LGIC_rGABAR_NonSelective: NovaScreen (NVS) Ligand-Gated Ion Channel Assay for rat Gamma-Aminobutyric Acid Type A Receptor, Non-Selective (GABAR-NonSelective) (AID 2283326). The method in brief:
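Compounds were first screened in duplicate at 25 uM, with actives run as singleton concentration series (max 50 uM). Binding of a radioligand to rat whole-brain GABA-A preparation was measured by filtration and scintillation counting after 1 h, DMSO baseline.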

For test [7], the target named is human Serotonin, 5-Hydroxytryptamine Receptor 3 (5HT3), HTR3A (gene 3359) (UniProt P46098). Put plainly: NVS_LGIC_h5HT3: NovaScreen (NVS) Ligand-Gated Ion Channel Assay for human Serotonin, 5-Hydroxytryptamine Receptor 3 (5HT3) (AID 2283325). The gist of the method:
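Initially tested at 25 uM in duplicate, then up to 50 uM in concentration-response for actives, compounds competed with a radioligand for HEK293-derived human 5-HT3 receptor. Bound counts were measured by filtration and scintillation at 1 h; loss of signal versus DMSO.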

For test [8], the target named is human Peripheral-type Benzodiazepine Receptor (PBR), TSPO (gene 706) (UniProt P30536). Put plainly: NVS_MP_hPBR: NovaScreen (NVS) Membrane Protein Assay for human Peripheral-type Benzodiazepine Receptor (PBR) (AID 2283331).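 Note: hits reduce radioligand binding relative to DMSO baseline.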 The gist of the method:
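Cell-free binding to human colonic membrane preparations measured by filter-based scintillation counting after 1 h. Compounds first run at 25 uM in duplicate, then concentration series for actives; signal loss against DMSO baseline.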

Test [9] deals with human Androgen Receptor (AR), AR (gene 367) (UniProt P10275). Put plainly: NVS_NR_hAR: NovaScreen (NVS) Nuclear Receptor Binding Assay for human Androgen Receptor (AR) (AID 2283332). The gist of the method:
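Radioligand competitive binding, scintillation read-out, in cell-free extract from LnCAP, measured 20 h after dosing. Screened first in duplicate at 25 uM, then concentration series for actives; activity fitted against DMSO.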

Test [10] deals with rat Glutamate, NMDA Agonist Site (GluNMDA), Grin1 (gene 24408) (UniProt P35439). Put plainly: NVS_LGIC_rGluNMDA_Agonist: NovaScreen (NVS) Ligand-Gated Ion Channel Assay for rat Glutamate, NMDA Agonist Site (GluNMDA) (AID 2283327). The gist of the method: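 Radioligand displacement at the agonist site on rat forebrain membrane preparations, read by filter scintillation after 1 h. Chemicals were first run at 25 uM in duplicate; those passing threshold were titrated to a 50 uM maximum.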

Chain of rat Gamma-Aminobutyric Acid Type A Receptor, Non-Selective (GABAR-NonSelective), Gabra1 (gene 29705) (P62813 whole entry, looked up): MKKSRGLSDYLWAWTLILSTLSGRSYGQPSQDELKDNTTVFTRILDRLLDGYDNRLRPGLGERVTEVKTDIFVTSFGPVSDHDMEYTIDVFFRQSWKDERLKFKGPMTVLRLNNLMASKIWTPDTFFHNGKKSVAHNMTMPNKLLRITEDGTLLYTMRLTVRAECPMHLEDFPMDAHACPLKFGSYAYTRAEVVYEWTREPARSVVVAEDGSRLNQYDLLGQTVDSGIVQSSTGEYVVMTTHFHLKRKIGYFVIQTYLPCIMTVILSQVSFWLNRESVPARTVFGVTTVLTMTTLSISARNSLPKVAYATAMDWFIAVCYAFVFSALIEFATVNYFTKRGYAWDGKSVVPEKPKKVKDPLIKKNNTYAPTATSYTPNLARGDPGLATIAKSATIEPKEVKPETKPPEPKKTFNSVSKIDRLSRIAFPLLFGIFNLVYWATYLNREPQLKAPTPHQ
Chain of human Peripheral-type Benzodiazepine Receptor (PBR), TSPO (gene 706) (P30536 whole entry, looked up): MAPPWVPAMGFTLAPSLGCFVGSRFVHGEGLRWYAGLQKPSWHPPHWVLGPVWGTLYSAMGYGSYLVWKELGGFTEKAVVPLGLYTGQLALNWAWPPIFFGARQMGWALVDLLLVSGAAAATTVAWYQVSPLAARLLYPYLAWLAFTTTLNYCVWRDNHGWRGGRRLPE
Chain of rat Glutamate, AMPA Site (AMPA), Gria1 (gene 50592) (P19490 whole entry, looked up): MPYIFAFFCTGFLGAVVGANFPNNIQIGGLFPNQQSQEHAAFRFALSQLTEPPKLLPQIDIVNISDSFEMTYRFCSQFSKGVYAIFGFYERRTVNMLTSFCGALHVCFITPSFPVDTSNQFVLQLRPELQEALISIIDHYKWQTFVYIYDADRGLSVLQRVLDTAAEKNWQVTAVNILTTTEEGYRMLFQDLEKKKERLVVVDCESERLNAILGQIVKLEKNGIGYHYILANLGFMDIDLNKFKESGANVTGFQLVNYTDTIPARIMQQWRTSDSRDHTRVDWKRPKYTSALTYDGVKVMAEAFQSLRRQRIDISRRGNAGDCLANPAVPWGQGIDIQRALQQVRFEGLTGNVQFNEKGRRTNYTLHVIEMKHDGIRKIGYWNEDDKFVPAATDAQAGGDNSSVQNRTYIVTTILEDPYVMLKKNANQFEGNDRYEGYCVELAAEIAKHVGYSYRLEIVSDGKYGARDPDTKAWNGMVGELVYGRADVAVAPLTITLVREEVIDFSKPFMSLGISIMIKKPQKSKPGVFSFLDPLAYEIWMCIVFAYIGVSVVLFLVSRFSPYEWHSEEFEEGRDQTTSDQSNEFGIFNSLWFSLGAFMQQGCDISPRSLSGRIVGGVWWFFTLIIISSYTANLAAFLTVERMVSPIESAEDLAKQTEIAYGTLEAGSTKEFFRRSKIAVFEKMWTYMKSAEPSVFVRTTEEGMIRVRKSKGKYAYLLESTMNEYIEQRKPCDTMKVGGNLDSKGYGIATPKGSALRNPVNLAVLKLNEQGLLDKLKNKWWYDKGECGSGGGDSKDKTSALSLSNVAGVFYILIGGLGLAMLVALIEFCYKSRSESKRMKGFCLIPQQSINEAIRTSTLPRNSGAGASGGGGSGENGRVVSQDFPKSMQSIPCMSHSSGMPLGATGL
Chain of Voltage-gated inwardly rectifying potassium channel KCNH2 (Homo sapiens) (Q12809 whole entry, looked up): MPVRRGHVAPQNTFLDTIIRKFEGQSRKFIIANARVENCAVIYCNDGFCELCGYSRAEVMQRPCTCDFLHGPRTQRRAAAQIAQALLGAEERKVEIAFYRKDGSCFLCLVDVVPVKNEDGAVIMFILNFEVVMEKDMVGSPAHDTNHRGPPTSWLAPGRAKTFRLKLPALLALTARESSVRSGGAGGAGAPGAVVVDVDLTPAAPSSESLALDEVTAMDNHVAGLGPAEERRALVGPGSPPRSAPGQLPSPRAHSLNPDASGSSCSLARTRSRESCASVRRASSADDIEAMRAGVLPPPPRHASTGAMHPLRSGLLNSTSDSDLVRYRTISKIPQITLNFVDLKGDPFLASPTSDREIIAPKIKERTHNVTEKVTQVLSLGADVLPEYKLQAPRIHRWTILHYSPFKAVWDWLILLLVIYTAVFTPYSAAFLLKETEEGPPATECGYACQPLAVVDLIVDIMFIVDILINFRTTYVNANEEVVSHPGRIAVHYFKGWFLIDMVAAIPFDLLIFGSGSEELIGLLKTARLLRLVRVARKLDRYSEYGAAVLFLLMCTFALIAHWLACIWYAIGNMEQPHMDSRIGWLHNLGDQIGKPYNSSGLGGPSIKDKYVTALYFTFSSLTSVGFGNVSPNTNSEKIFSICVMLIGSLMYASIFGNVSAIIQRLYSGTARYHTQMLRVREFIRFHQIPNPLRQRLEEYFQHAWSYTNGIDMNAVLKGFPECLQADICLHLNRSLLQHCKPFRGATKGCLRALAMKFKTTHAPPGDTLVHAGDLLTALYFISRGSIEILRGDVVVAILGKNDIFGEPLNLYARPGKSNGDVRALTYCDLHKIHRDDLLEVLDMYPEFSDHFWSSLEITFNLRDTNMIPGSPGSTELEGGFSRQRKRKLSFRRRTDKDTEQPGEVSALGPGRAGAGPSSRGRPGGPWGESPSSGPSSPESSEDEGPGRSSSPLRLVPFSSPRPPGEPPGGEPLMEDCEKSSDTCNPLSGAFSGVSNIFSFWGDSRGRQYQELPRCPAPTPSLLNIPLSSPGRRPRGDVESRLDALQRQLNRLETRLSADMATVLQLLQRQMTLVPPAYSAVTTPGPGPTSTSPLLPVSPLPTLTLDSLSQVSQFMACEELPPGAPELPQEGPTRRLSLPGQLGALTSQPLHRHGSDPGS
Chain of human Serotonin, 5-Hydroxytryptamine Receptor 3 (5HT3), HTR3A (gene 3359) (P46098 whole entry, looked up): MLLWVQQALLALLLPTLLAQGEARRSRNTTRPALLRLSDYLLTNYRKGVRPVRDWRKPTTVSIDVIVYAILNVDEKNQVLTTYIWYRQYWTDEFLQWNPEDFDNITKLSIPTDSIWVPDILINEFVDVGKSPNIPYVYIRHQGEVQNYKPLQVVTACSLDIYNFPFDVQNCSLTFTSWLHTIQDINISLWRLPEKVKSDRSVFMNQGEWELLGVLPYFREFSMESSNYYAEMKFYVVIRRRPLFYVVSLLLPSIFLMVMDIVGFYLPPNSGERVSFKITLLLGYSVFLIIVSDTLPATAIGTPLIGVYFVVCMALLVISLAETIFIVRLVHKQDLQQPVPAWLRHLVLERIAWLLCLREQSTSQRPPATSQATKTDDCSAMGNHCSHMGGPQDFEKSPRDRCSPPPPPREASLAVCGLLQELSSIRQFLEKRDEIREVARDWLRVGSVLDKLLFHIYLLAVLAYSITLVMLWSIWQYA
Chain of rat Thyrotropin Releasing Hormone Receptor (TRH), Trhr (gene 25570) (Q01717 whole entry, looked up): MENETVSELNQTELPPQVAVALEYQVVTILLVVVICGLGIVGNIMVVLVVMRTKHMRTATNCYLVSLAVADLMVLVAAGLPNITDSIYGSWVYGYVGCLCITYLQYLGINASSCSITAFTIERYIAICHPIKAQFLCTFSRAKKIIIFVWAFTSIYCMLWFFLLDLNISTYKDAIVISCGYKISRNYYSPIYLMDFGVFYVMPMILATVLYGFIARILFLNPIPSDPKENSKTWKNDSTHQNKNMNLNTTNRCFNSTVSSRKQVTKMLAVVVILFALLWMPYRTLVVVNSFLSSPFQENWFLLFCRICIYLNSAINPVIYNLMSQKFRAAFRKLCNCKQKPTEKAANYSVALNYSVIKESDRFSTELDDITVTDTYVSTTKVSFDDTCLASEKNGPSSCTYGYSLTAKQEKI
Chain of human Androgen Receptor (AR), AR (gene 367) (P10275 whole entry, looked up): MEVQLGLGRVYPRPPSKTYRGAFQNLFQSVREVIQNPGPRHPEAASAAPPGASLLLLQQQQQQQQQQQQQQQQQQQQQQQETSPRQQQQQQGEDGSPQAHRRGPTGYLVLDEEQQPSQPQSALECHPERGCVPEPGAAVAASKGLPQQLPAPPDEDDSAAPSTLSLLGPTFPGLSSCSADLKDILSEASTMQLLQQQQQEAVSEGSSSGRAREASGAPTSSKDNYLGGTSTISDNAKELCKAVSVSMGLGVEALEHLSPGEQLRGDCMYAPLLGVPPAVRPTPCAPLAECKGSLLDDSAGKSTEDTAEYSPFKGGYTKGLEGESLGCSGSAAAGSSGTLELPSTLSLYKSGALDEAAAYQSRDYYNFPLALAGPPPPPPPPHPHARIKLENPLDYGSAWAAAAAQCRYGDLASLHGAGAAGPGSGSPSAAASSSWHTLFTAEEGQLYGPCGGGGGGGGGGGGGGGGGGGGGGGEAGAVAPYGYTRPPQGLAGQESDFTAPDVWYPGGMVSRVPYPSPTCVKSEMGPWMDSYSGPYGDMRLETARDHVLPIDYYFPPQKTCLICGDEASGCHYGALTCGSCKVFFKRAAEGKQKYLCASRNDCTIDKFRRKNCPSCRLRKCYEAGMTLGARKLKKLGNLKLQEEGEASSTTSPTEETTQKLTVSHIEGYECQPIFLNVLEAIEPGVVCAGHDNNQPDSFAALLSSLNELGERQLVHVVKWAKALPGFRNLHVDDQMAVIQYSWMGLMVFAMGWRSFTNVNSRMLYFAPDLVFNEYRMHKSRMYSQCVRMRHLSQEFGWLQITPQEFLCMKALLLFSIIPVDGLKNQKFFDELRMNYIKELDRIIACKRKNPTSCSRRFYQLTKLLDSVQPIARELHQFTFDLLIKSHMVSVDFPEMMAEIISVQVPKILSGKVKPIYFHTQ
Chain of bovine Gamma-Aminobutyric Acid Type A Receptor BDZ, alpha 5 site (GABARa5), GABRA5 (gene 523515) (Q08E50 whole entry, looked up): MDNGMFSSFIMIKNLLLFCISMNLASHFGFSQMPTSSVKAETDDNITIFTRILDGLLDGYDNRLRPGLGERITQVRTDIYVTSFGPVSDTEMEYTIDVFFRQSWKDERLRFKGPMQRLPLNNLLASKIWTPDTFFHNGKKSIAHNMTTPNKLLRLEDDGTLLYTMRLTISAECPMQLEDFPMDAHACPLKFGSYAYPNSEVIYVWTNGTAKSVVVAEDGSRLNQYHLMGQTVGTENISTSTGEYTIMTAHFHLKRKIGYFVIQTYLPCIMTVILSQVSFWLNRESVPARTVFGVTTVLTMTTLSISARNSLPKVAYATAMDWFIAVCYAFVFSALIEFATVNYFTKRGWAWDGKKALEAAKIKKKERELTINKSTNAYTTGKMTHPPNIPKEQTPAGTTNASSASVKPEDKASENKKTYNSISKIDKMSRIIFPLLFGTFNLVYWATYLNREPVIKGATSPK

With `O=C(NS(=O)(=O)/C=C/c1ccccc1)c1ccc(F)cc1Cl`, in test [1], the AC50 is 0.0025 µM (active).

Consider `CCOC(=O)COc1ccc2c(c1)CC(NCC(O)c1cccc(Cl)c1)CC2` (stereo not drawn), for which the values for the half-maximal activity concentration (AC50) in test [2] and in test [3] were 6.7 µM (active) and 21.5 µM (active), respectively. Turning to `CNCc1ccc(NC(=O)c2c[nH]c3c2C(=O)CCC3)cc1`, the compound was called inactive in [4], in test [5] and in test [6]. Regarding `COc1cccc(-c2ccc(/C=C\CN3CCCCCC3)cc2Cl)c1`, the half-maximal activity concentration (AC50) in test [2] is 1.33 µM (active); in test [8], 7.83 µM (active); in test [3] it was 5.95 µM (active). For the same compound, the compound was called inactive in test [7] and in test [6].

With `O=C(O)CC(O)C(=O)O` (stereo not drawn), the compound was classed as inactive in [2] and in test [5].

Take `COCCOc1cc2cc(C(=O)NC3CCN(C(C)C)CC3)n(CC(=O)Nc3ccc(Cl)cn3)c2cn1`: the concentration at half-maximal activity (AC50) in test [2] was 25.8 µM (active). Besides, the compound was called inactive in test [6].

For the compound `CCCN(C1CCN(C(=O)C2CCNCC2)CC1)[C@@H]1CCc2ccc(OC)cc2C1`, in [2], the AC50 is 7.66 µM (active). With `O=C(OC[C@H]1O[C@@H](OC(=O)c2cc(O)c(O)c(OC(=O)c3cc(O)c(O)c(O)c3)c2)[C@H](OC(=O)c2cc(O)c(O)c(OC(=O)c3cc(O)c(O)c(O)c3)c2)[C@@H](OC(=O)c2cc(O)c(O)c(OC(=O)c3cc(O)c(O)c(O)c3)c2)[C@@H]1OC(=O)c1cc(O)c(O)c(OC(=O)c2cc(O)c(O)c(O)c2)c1)c1cc(O)c(O)c(OC(=O)c2cc(O)c(O)c(O)c2)c1`, the AC50 in test [5] is 9.44 µM (active); in test [8], 5.11 µM (active). For `CCCCC(CC)COC(=O)CCCCCCCCC(=O)OCC(CC)CCCC` (stereo not drawn), the outcome in [2] was inactive.

Take `CC(C)=CCCC(C)=CC=O`: the compound was classed as inactive in test [5]. As for `CCCCCCc1ccc(O)cc1O`, in test [2], the compound was called inactive. In addition, the AC50 in [9] is 8.25 µM (active).

For the compound `CCN(C(=O)c1cc(C)cc(OC[C@H](C)Nc2ccncc2)c1)C(C)C`, the half-maximal activity concentration (AC50) in test [2] was 10.1 µM (active); in [6], 1.13 µM (active); in test [8], 12.5 µM (active).

In the case of `CC(C)=CCC/C(C)=C\CO`, in [7], the call was inactive.

Turning to `Nc1ccc(Nc2ccccc2)cc1`, the values for the AC50 in [2] and in test [8] were 5.39 µM (active) and 11.2 µM (active), respectively. Further, the outcome in [3] was inactive. For `O=c1[nH]c2ccc(S(=O)CCN3CCC(Cc4ccc(F)cc4)CC3)cc2o1` (stereo not drawn), the AC50 in [2] was 6.76 µM (active). In addition, the call in test [10] was inactive. Regarding `CCOC(=O)CC(CC(=O)OCC)(OC(C)=O)C(=O)OCC`, the compound was called inactive in [1]. On to `COc1ccc2sc(C(=O)Nc3nnn[nH]3)c(OC(C)C)c2c1`, for which, in test [8], the concentration at half-maximal activity (AC50) is 25 µM (active).
